# Reference: PubChem BioAssay (NCI)
# Where “and” joins values, the source holds several entries; their conditions need not be identical. Equal values may be shown once. The panel holds about 83,000 compounds, 20% with a hit somewhere; the sample as a whole holds those more often.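 For each line, cells grew in 96-well plates with the test compound present at a single concentration for 48 hours.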 Calls of active or inactive are those of the source. Rule for the calls: active = growth percent below 10; inactive = the rest. Where a SMILES comes first, the peptide text is derived from it. The star is where a group is joined. Trt = c1ccc(C(c2ccccc2)(c2ccccc2)*)cc1; Cbz = O=C(OCc1ccccc1)*
# Legend:
# Assay in all cases: NCI-60 one-dose screen, 48 h (100 = growth as untreated, 0 = no growth, -100 = all killed)
# [1] = tested on: NCI-H23 lung
# [2] = tested on: NCI-H226 lung
# [3] = tested on: NCI-H322M lung
# [4] = tested on: HOP-62 NSCLC
# [5] = tested on: NCI-H460 lung
# [6] = tested on: HOP-92 NSCLC
# [7] = tested on: NCI-H522 lung
# [8] = tested on: A549/ATCC NSCLC
# [9] = tested on: 786-0 renal
# [10] = tested on: COLO 205 colon
structure (smiles),measurement,setting,value
CC1(C)CC([P+](c2ccccc2)(c2ccccc2)c2ccccc2)=NN1,growth,[1]; 10 µM unless noted,28.1% (inactive)
same,growth,[2]; 10 µM unless noted,53.1% (inactive)
same,growth,[3]; 10 µM unless noted,81.1% (inactive)
same,growth,[4]; 10 µM unless noted,76.6% (inactive)
same,growth,[5]; 10 µM unless noted,17.2% (inactive)
same,growth,[6]; 10 µM unless noted,-1.14% (active)
same,growth,[7]; 10 µM unless noted,27.4% (inactive)
same,growth,[8]; 10 µM unless noted,37.1% (inactive)
same,growth,[9]; 10 µM unless noted,80.4% (inactive)
same,growth,[10]; 10 µM unless noted,-49.9% (active)
COC(=O)C(CSC(c1ccccc1)(c1ccccc1)c1ccccc1)NC(=O)C(CC(N)=O)NC(=O)OCc1ccccc1 (stereo not drawn) (Cbz-Asn-Cys(Trt)-OMe; configuration not given here),growth,[1]; 10 µM unless noted,65.4% (inactive)
same,growth,[2]; 10 µM unless noted,71.4% (inactive)
same,growth,[3]; 10 µM unless noted,30.8% (inactive)
same,growth,[4]; 10 µM unless noted,41.4% (inactive)
same,growth,[5]; 10 µM unless noted,31.2% (inactive)
same,growth,[6]; 10 µM unless noted,55.7% (inactive)
same,growth,[7]; 10 µM unless noted,51.5% (inactive)
same,growth,[8]; 10 µM unless noted,41.4% (inactive)
same,growth,[9]; 10 µM unless noted,30.7% (inactive)
same,growth,[10]; 10 µM unless noted,-50.8% (active)
CNC(=O)N/N=C/c1ccc([N+](=O)[O-])o1,growth,[1]; 10 µM unless noted,101% (inactive)
same,growth,[2]; 10 µM unless noted,104% (inactive)
same,growth,[3]; 10 µM unless noted,88.7% (inactive)
same,growth,[4]; 10 µM unless noted,102% (inactive)
same,growth,[5]; 10 µM unless noted,109% (inactive)
same,growth,[6]; 10 µM unless noted,101% (inactive)
same,growth,[7]; 10 µM unless noted,85.2% (inactive)
same,growth,[8]; 10 µM unless noted,82.3% (inactive)
same,growth,[9]; 10 µM unless noted,111% (inactive)
same,growth,[10]; 10 µM unless noted,109% (inactive)
Cc1ccc(N=C=C(c2ccccc2)c2ccccc2)cc1,growth,[1]; 10 µM unless noted,81% (inactive)
same,growth,[2]; 10 µM unless noted,90.3% (inactive)
same,growth,[3]; 10 µM unless noted,98.1% (inactive)
same,growth,[4]; 10 µM unless noted,104% (inactive)
same,growth,[5]; 10 µM unless noted,97.3% (inactive)
same,growth,[6]; 10 µM unless noted,79.2% (inactive)
same,growth,[7]; 10 µM unless noted,76% (inactive)
same,growth,[8]; 10 µM unless noted,97.5% (inactive)
same,growth,[9]; 10 µM unless noted,70.1% (inactive)
same,growth,[10]; 10 µM unless noted,114% (inactive)
O=[N+]([O-])c1ccc2c(N=Nc3ccc4ccccc4c3O)c(O)cc(S(=O)(=O)O)c2c1,growth,[1]; 10 µM unless noted,101% (inactive)
same,growth,[2]; 10 µM unless noted,103% (inactive)
same,growth,[3]; 10 µM unless noted,65.1% (inactive)
same,growth,[4]; 10 µM unless noted,97.5% (inactive)
same,growth,[5]; 10 µM unless noted,102% (inactive)
same,growth,[6]; 10 µM unless noted,101% (inactive)
same,growth,[7]; 10 µM unless noted,105% (inactive)
same,growth,[8]; 10 µM unless noted,103% (inactive)
same,growth,[9]; 10 µM unless noted,106% (inactive)
same,growth,[10]; 10 µM unless noted,104% (inactive)
O=C(/C=C\c1ccccc1)N1c2ccccc2CC1c1c[nH]c2ccccc12 (stereo not drawn),growth,[1]; 10 µM unless noted,59.5% (inactive)
same,growth,[2]; 10 µM unless noted,67.3% (inactive)
same,growth,[3]; 10 µM unless noted,76.9% (inactive)
same,growth,[4]; 10 µM unless noted,57.1% (inactive)
same,growth,[5]; 10 µM unless noted,70.1% (inactive)
same,growth,[6]; 10 µM unless noted,47.5% (inactive)
same,growth,[7]; 10 µM unless noted,30.2% (inactive)
same,growth,[8]; 10 µM unless noted,64.5% (inactive)
same,growth,[9]; 10 µM unless noted,77.7% (inactive)
same,growth,[10]; 10 µM unless noted,56.6% (inactive)
Cc1c2ccccc2c(C)c2c1ccc1ccccc12,growth,[1]; 10 µM unless noted,81.6% (inactive)
same,growth,[2]; 10 µM unless noted,100% (inactive)
same,growth,[3]; 10 µM unless noted,90.8% (inactive)
same,growth,[4]; 10 µM unless noted,95.1% (inactive)
same,growth,[5]; 10 µM unless noted,87.6% (inactive)
same,growth,[6]; 10 µM unless noted,88.6% (inactive)
same,growth,[7]; 10 µM unless noted,79.5% (inactive)
same,growth,[8]; 10 µM unless noted,78.4% (inactive)
same,growth,[9]; 10 µM unless noted,91.5% (inactive)
same,growth,[10]; 10 µM unless noted,94.6% (inactive)
COc1cc(NS(C)(=O)=O)ccc1Nc1c2ccccc2nc2ccccc12,growth,[1]; 2.5 µM,8.63% (active)
same,growth,[1]; 10 µM,-3.53% (active) [middle of 4 runs]
same,growth,[2]; 10 µM unless noted,-8.63% [2.5 µM] (active)
same,growth,[3]; 10 µM unless noted,83.9% [2.5 µM] (inactive)
same,growth,[4]; 10 µM unless noted,18.2% [2.5 µM] (inactive)
same,growth,[5]; 10 µM unless noted,4.6% [2.5 µM] (active)
same,growth,[6]; 2.5 µM,9.79% (active)
same,growth,[6]; 10 µM,42.5% (inactive) and 10.3% (inactive)
same,growth,[7]; 2.5 µM,43% (inactive)
same,growth,[7]; 10 µM,-47.9% (active) and 4% (active) and 37.2% (inactive)
same,growth,[8]; 2.5 µM,28.1% (inactive)
same,growth,[8]; 10 µM,12.9% (inactive) [middle of 4 runs]
same,growth,[9]; 10 µM unless noted,-3.06% [2.5 µM] (active)
same,growth,[10]; 10 µM unless noted,39.7% [2.5 µM] (inactive)
O=C(CC1(O)C(=O)Nc2c(Cl)ccc(Cl)c21)c1ccc(Cl)cc1Cl (stereo not drawn),growth,[1]; 10 µM unless noted,101% (inactive)
same,growth,[2]; 10 µM unless noted,97.6% (inactive)
same,growth,[3]; 10 µM unless noted,108% (inactive)
same,growth,[4]; 10 µM unless noted,70.2% (inactive)
same,growth,[5]; 10 µM unless noted,108% (inactive)
same,growth,[6]; 10 µM unless noted,92.5% (inactive)
same,growth,[7]; 10 µM unless noted,76.2% (inactive)
same,growth,[8]; 10 µM unless noted,91.4% (inactive)
same,growth,[9]; 10 µM unless noted,102% (inactive)
same,growth,[10]; 10 µM unless noted,97.5% (inactive)
S=C(NCCNC(=S)[S][Sn]([c]1ccccc1)([c]1ccccc1)[c]1ccccc1)[S][Sn]([c]1ccccc1)([c]1ccccc1)[c]1ccccc1,growth,[1]; 10 µM unless noted,-68.6% (active)
same,growth,[2]; 10 µM unless noted,-95.4% (active)
same,growth,[3]; 10 µM unless noted,-99.4% (active)
same,growth,[4]; 10 µM unless noted,-100% (active)
same,growth,[5]; 10 µM unless noted,-86.8% (active)
same,growth,[6]; 10 µM unless noted,-87.3% (active)
same,growth,[7]; 10 µM unless noted,-93.2% (active)
same,growth,[8]; 10 µM unless noted,-98.8% (active)
same,growth,[9]; 10 µM unless noted,-94% (active)
same,growth,[10]; 10 µM unless noted,-91.3% (active)
O=C(Nc1cccc(Br)c1)Oc1cccc2cccnc12,growth,[1]; 10 µM,106% (inactive)
same,growth,[1]; 100 µM,-21% (active)
same,growth,[2]; 10 µM,106% (inactive)
same,growth,[2]; 100 µM,63.1% (inactive)
same,growth,[3]; 10 µM,117% (inactive)
same,growth,[3]; 100 µM,84.9% (inactive)
same,growth,[4]; 10 µM,102% (inactive)
same,growth,[4]; 100 µM,50.1% (inactive)
same,growth,[5]; 10 µM,104% (inactive)
same,growth,[5]; 100 µM,8.11% (active)
same,growth,[6]; 10 µM,83% (inactive)
same,growth,[6]; 100 µM,49.2% (inactive)
same,growth,[7]; 10 µM unless noted,-56.9% [100 µM] (active)
same,growth,[8]; 10 µM,99.1% (inactive)
same,growth,[8]; 100 µM,20.7% (inactive)
same,growth,[9]; 10 µM,94.9% (inactive)
same,growth,[9]; 100 µM,88.6% (inactive)
same,growth,[10]; 10 µM,117% (inactive)
same,growth,[10]; 100 µM,51.8% (inactive)
